# Screening data: PubChem BioAssay, The Scripps Research Institute Molecular Screening Center
# Compounds with a hit are over-represented: about 1.8% of the library has one in this group of screens.
# LYPLA2 inh = LYPLA2 (human) inhibition in PME1 counter-screen. recombinant LYPLA2, FP-Rh probe fluorescence polarization. inhibition, % at 5.9 µM. actives 0.38% (n = 320,000);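 active = inhibition above the screen-wide mean plus 3 SD, limit set per campaign, cut at about 26% in these data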;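 also: 0% = LYPLA2 with DMSO and 100% = wells lacking LYPLA2 enzyme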
# LYPLA1 counter = counter-screen for PME1 inhibitors: inhibitors of human LYPLA1 | inhibition, % at 5.9 µM | AID 2174 | recombinant LYPLA1, FP-Rh probe fluorescence polarization | O75608 | actives 0.16% (n = 320,000);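 active = inhibition above the mean of all tested compounds plus 3 SD, set per campaign, cut at about 14% in these data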;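 also: inhibitors block serine hydrolase probe labeling of LYPLA1 so polarization falls; 0% = enzyme with DMSO and 100% = wells lacking LYPLA1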
# PAD4 FP inh = blocks human protein arginine deiminase 4; Q9UM07; recombinant PAD4, RCA probe fluorescence polarization; inhibition, % at 6.36 µM; actives 0.41% (n = 330,000);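 active = percent inhibition above a cutoff equal to the mean of all tested compounds plus 3 SD, cut at about 15% in these data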;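 also: 0% = PAD4 with RCA probe and DMSO and 100% = probe without PAD4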
# Target sequence (Q9UM07 whole entry, looked up): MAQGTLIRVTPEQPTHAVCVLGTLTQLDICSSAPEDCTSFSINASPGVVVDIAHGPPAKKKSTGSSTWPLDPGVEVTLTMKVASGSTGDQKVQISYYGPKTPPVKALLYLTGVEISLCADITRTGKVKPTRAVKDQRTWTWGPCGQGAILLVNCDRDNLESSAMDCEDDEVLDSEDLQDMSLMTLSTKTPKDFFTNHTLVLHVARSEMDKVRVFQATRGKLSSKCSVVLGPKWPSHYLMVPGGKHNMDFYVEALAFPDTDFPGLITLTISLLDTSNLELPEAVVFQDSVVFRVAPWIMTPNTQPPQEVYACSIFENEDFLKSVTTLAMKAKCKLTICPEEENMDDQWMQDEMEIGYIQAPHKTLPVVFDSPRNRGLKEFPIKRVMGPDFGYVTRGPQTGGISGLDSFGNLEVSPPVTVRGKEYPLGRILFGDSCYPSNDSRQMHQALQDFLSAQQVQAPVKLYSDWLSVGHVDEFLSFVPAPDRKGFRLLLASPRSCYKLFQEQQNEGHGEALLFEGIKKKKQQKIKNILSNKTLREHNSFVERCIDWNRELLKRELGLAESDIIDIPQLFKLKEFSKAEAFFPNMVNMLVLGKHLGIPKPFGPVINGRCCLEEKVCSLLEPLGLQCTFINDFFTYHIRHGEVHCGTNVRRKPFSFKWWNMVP
# GSTO1 inh = counter-screen for RBBP9 inhibitors: inhibitors of human GSTO1; P78417; recombinant GSTO1, activity-based probe fluorescence polarization; inhibition, % at 5.96 µM; actives 1.1% (n = 300,000);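 active = inhibition above the campaign mean inhibition plus 3 SD, cut at about 35% in these data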;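 also: 0% = GSTO1-1 with DMSO and 100% = wells lacking GSTO1-1 enzyme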
# Fam108B counter = Fam108B inhibition, counter-screen for RBBP9 inhibitors; inhibition, % at 9.51 µM; recombinant Fam108B, FP-Rh probe fluorescence polarization; actives 0.33% (n = 300,000);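 active = inhibition above the screen mean inhibition plus 3 SD, computed separately per campaign, cut at about 18% in these data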;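 also: inhibitors lower polarization as less probe binds the enzyme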
# PME-1 inh = blocks human protein phosphatase methylesterase 1; Q9Y570; recombinant PME-1, FP-Rh probe fluorescence polarization; inhibition, % at 5.9 µM; actives 0.53% (n = 320,000); AID 2130;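 active = inhibition above the campaign mean of all compounds plus 3 SD, cut at about 26% in these data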;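 also: competitive labeling of PME-1 active site by serine hydrolase directed probe; 0% = PME-1 with DMSO and 100% = wells lacking PME-1 enzyme; inhibitors block probe labeling so polarization falls and inhibition rises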
# GSTO1 inh conf = GSTO1 (human) inhibition, confirmation; shares compounds with GSTO1 inh; recombinant GSTO1, probe fluorescence polarization; inhibition, % at 5.96 µM; actives 54% (n = 2,400);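 active = inhibition above the primary screen's cutoff, its mean inhibition plus 3 SD, cut at about 35% in these data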;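 also: loss of polarization as inhibitors block binding of rhodamine sulfonate ester activity probe; 0% = GSTO1 with DMSO and 100% = wells lacking GSTO1 enzyme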
# LYPLA1 conf = LYPLA1 (human) inhibition, confirmation counter-screen; shares compounds with LYPLA1 counter; recombinant LYPLA1, FP-Rh probe fluorescence polarization; inhibition, % at 5.9 µM; actives 69% (n = 480); AID 2233;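 active = mean inhibition across replicates above the hit cutoff set in the primary screen, cut at about 15% in these data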;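 also: loss of FP-Rh probe labeling of LYPLA1 seen as lower polarization; 0% = LYPLA1 with DMSO and 100% = wells lacking LYPLA1 enzyme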
# LYPLA2 conf = counter-screen for PME1 inhibitors: confirmation of human LYPLA2 inhibitors; shares compounds with LYPLA2 inh; recombinant LYPLA2, FP-Rh probe fluorescence polarization; inhibition, % at 5.9 µM; actives 72% (n = 1,100); AID 2232;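 active = mean inhibition across replicates above the hit cutoff set in the primary screen, cut at about 26% in these data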;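 also: blocked labeling of the enzyme by serine hydrolase FP-Rh probe lowers polarization; 0% = enzyme with DMSO and 100% = wells lacking LYPLA2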
# PAD4 confirm = PAD4 (human) inhibition, confirmed; shares compounds with PAD4 FP inh; recombinant PAD4, RCA probe fluorescence polarization; inhibition, % at 6.36 µM; actives 28% (n = 1,200); AID 488796;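 active = mean inhibition across replicates above the hit cutoff set by the earlier primary screen, cut at about 15% in these data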;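 also: inhibitors block active-site labeling by the probe so polarization falls; 0% = PAD4 with probe and DMSO and 100% = probe without PAD4 enzyme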
# * hit, by the source's call; . = not tested or not shown; ! = not confirmed by another sample.
SMILES,LYPLA2 inh,LYPLA1 counter,PAD4 FP inh,GSTO1 inh,Fam108B counter,PME-1 inh,GSTO1 inh conf,PAD4 confirm,others
O=C(Cc1cc(=O)[nH][nH]1)N/N=C/c1c(Cl)cccc1Cl,4,3,20*!,52*,-4,-1,1,-5,
O=[N+]([O-])c1cc([N+](=O)[O-])c2nonc2c1Nc1ccc(O)cc1,14,5,55*,65*,-1,12,53*,8,
COc1ccc(NC(=O)C2CC(c3ccccc3Cl)=NO2)cc1 (centres undefined),3,1,5,9,-3,-2,.,.,
Cc1cc(=O)n(CCCc2ccccc2)[nH]1,-3,-3,29*,42*,-4,0,8,-5,
CC(C)(C)c1cc(C(=O)N/N=C/c2ccc(-c3ccccc3[N+](=O)[O-])o2)n[nH]1,36*,26*,48*,52*,9,32*,4,-7,LYPLA1 conf=0;LYPLA2 conf=1
O=C(NCC1CCCCC1)C1(CC2CC(c3ccc(Cl)cc3)=NO2)CCNCC1 (centres undefined),6,1,1,0,5,3,.,.,
Cc1ccc(NC2=C/C(=N\S(=O)(=O)c3cccs3)c3ccccc3C2=O)c(C)c1,14,0,65*,81*,19*,6,89*,56*,
O=c1c2ccccc2ncn1Cc1ccc(Cl)c(Cl)c1,5,-2,2,0,-1,0,.,.,
Cc1ccc(Cn2ccsc2=NC(=O)COC(=O)c2ccc(NC(=O)CC#N)cc2)cc1,-6,-8,-17,-76,-6,11,.,.,
O=C(c1ccco1)N1CCN(C(=S)Nc2ccc(F)cc2)CC1,4,-8,-1,-5,2,-5,.,.,
CCCCNC(=O)Cn1c(=O)c2c(ncn2CCC(C)C)n(Cc2ccccc2)c1=O,5,2,1,11,5,-3,.,.,
Cn1nnnc1Sc1ncnc2scc(-c3ccc(Cl)cc3)c12,3,-2,11,.,.,7,.,.,
COc1ccc(OC)c(NS(=O)(=O)c2c(C(=O)N3CCCCCC3)c(C)n(C)c2C)c1,-7,-2,9,-1,-4,-2,.,.,
Cc1ccc(N/C=C(/C#N)c2ccsc2)cc1,0,1,-1,-5,4,10,.,.,
Cc1[nH][nH]c(=O)c1C(c1c(C)[nH][nH]c1=O)c1cn(Cc2ccc(F)cc2)c2ccccc12,6,3,24*,56*,8,16,14,-17,
Cc1ccc(Cl)c(NC(=O)COC(=O)c2cc[n+]([O-])cc2)c1Cl,.,.,-6,.,.,.,.,.,
Cc1[nH]n(-c2ccccc2)c(=O)c1C(c1ccc(C(=O)O)cc1)c1c(C)[nH]n(-c2ccccc2)c1=O,1,1,73*,60*,4,4,18,13,
Cc1cc(=O)n(-c2ccccc2Cl)[nH]1,4,4,33*,48*,1,-1,5,4,
CCCOc1ccccc1/C=C(\C#N)C(=O)Nc1cccc(C)n1,0,0,-1,7,12,-2,.,.,
Nc1ccc2c(c1)C(=O)C(=O)c1ccccc1-2,95*,87*,82*,94*,66*,38*,94*,73*,LYPLA1 conf=81*;LYPLA2 conf=92*
CC(C)(C)C1CCc2c(sc3ncn(N)c(=N)c23)C1 (centres undefined),4,4,-3,4,-1,7,.,.,
CC(=O)Nc1ccc(NC2=CC(=O)c3ccccc3C2=O)cc1,9,3,-9,39*,4,0,8,.,
Cc1ccc(NC(=O)c2sc3nc4c(c(-c5ccco5)c3c2N)CCC4)cc1,-2,-9,-5,7,0,15,.,.,
CN(C)CCn1c(SCc2ccccc2C#N)nc2c(sc3ccccc32)c1=O,-12,1,2,-1,0,4,.,.,
COc1ccc(NC(=O)CN(C)CC(=O)NC2CCC(C)CC2)cc1 (centres undefined),7,3,2,.,.,-1,.,.,
SMILES,LYPLA2 inh,LYPLA1 counter,PAD4 FP inh,GSTO1 inh,Fam108B counter,PME-1 inh,GSTO1 inh conf,PAD4 confirm,others
O/N=C\c1ccc2noc(-c3ccc(Cl)cc3)c2c1,-6,-4,-4,-8,1,-2,.,.,
COc1cc(N=C2C(=O)N3c4c(cccc42)C(C)=CC3(C)C)cc(OC)c1,4,1,-9,-3,5,2,.,.,
O=C1C(Cl)=C(NCc2cccnc2)C(=O)c2ccccc21,7,0,21*,77*,9,5,57*,-7,
COc1cccc(C(C[N+](=O)[O-])c2c(C)[nH]n(-c3ccccc3)c2=O)c1 (centres undefined),2,3,35*,81*,4,6,4,-1,
Cc1cccc(-n2ncc3c2CCCC3NC(=O)CCN2CCCO2)c1C (centres undefined),-2,-6,-2,2,2,-1,.,.,
NNc1nnc2c3cc(F)ccc3n(CCc3ccccc3)c2n1,-5,-2,-8,-17,2,-10,.,.,
COc1cc(/C=C2/C(=O)N(c3ccc([N+](=O)[O-])cc3)N=C2N2CCOCC2)ccc1O,21,5,70*,89*,8,24,10,2,
COc1ccc(C2=CC3=C(Br)C(=O)C(C)(OC(=O)C4CCCC4)C(=O)C3=CO2)cc1 (centres undefined),0,-5,-10,39*,7,5,25,.,
Cc1nnc(SCC(=O)c2ccc([N+](=O)[O-])cc2)s1,11,3,-1,23,11,0,.,.,
CCOc1cc(/C=C2/C(=O)N(c3ccccc3)N=C2C)ccc1OC(=O)c1ccco1,-9,-4,47*,65*,3,2,9,-8,
CC1(C)CC[C@]2(CO)CC[C@]3(C)C(=CCC4[C@@]5(C)CC[C@H](O)[C@@](C)(CO)C5CC[C@]43C)[C@@H]2C1 (some centres undefined),.,.,0,.,.,.,.,.,
O=C(CN1CCOCC1)N/N=C/c1c(O)ccc2ccccc12,-1,-2,-1,38*,-2,-1,4,.,
Nc1ccc(Oc2ncccn2)cc1,10,1,8,65*,8,8,9,.,
Cc1c(O)ccc2c(CN3CCN(C/C=C/c4ccccc4)CC3)cc(=O)oc12,17,11,-2,3,-4,2,.,.,
